Measured values reported in PubChem BioAssay AID1159580 (chemical genetic matrix, 2015).
About 2,000 (36%) of roughly 5,500 compounds were called active. Not shown: some 18% with an inconclusive outcome. Cut-off read from the data, not from the text of the source: active = normalized growth mostly below about 0.91 (no sharp cut-off); inconclusive = no clear call, values can overlap the other calls; inactive = mostly above about 0.92. The list shows a part of the results.

Experiment: chemical genetic growth profiling, strain panel (AID 1159580);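 note: tested at 20 µM; growth read once vehicle control cultures reached saturation at 30 °C; 1 = growth at the plate median or of vehicle wells; lower values mean less growth of the strain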
Conditions: growth OD
[1] = S. cerevisiae deletion strains, locus YHR030C, strain SLT2, active compounds read low

Measured: normalized growth

Cc1c(C(=O)O)cc(-c2ccccc2)n1-c1ccccc1
inactive: S. cerevisiae deletion strains, locus YAL013W, strain DEP1, active compounds read low 0.988 | S. cerevisiae deletion strains, locus YBR229C, strain ROT2, active compounds read low 1.01 | S. cerevisiae deletion strains, locus YDL101C, strain DUN1, active compounds read low 1 | S. cerevisiae deletion strains, locus YDR150W, strain NUM1, active compounds read low 0.892 | S. cerevisiae deletion strains, locus YEL061C, strain CIN8, active compounds read low 0.941 | S. cerevisiae deletion strains, locus YGR078C, strain PAC10, active compounds read low 0.999 | S. cerevisiae deletion strains, locus YHR087W, strain rtc3, active compounds read low 0.985 | S. cerevisiae deletion strains, locus YJL187C, strain SWE1, active compounds read low 0.988 | S. cerevisiae deletion strains, locus YJR043C, strain POL32, active compounds read low 0.999 | S. cerevisiae deletion strains, locus YJR075W, strain HOC1, active compounds read low 0.959 | S. cerevisiae deletion strains, locus YKL190W, strain CNB1, active compounds read low 0.975 | S. cerevisiae deletion strains, locus YLR058C, strain SHM2 (second series), active compounds read low 1.01 | S. cerevisiae deletion strains, locus YML094W, strain GIM5, active compounds read low 0.945 | S. cerevisiae deletion strains, locus YMR219W, strain ESC1, active compounds read low 0.998 | S. cerevisiae deletion strains, locus YMR263W, strain SAP30, active compounds read low 0.981 | S. cerevisiae deletion strains, locus YNL153C, strain GIM3, active compounds read low 0.952 | S. cerevisiae deletion strains, locus YNL298W, strain CLA4 (second series), active compounds read low 0.869 | S. cerevisiae deletion strains, locus YNL322C, strain KRE1, active compounds read low 1 | S. cerevisiae deletion strains, locus YNR030W, strain Alg12, active compounds read low 0.923 | S. cerevisiae deletion strains, locus YOL006C, strain TOP1, active compounds read low 0.85 | S. cerevisiae deletion strains, locus YPL055C, strain LGE1, active compounds read low 0.865 | S. cerevisiae deletion strains, locus YPL241C, strain CIN2, active compounds read low 0.907 | S. cerevisiae strains, strain wild type, active compounds read low 0.987
active: [1] 0.613 | S. cerevisiae deletion strains, locus YLR039C, strain RIC1, active compounds read low 0.674 | S. cerevisiae deletion strains, locus YLR085C, strain ARP6, active compounds read low 0.654 | S. cerevisiae deletion strains, locus YLR262C, strain YPT6, active compounds read low 0.66 | S. cerevisiae deletion strains, locus YMR307W, strain GAS1, active compounds read low 0.467 | S. cerevisiae deletion strains, locus YPR135W, strain CTF4, active compounds read low 0.64

Cc1cc(OC(=O)N2CCCCC2)c(C(C)C)cc1[N+](C)(C)C
inactive: S. cerevisiae deletion strains, locus YAL021C, strain ccr4, active compounds read low 0.994 | S. cerevisiae deletion strains, locus YAL026C, strain drs2, active compounds read low 1.03 | S. cerevisiae deletion strains, locus YAL030W, strain snc1, active compounds read low 1.01 | S. cerevisiae deletion strains, locus YBL061C, strain skt5, active compounds read low 1.01 | S. cerevisiae deletion strains, locus YBR009C, strain hhf1, active compounds read low 0.992 | S. cerevisiae deletion strains, locus YBR023C, strain chs3, active compounds read low 1.01 | S. cerevisiae deletion strains, locus YBR171W, strain sec66, active compounds read low 1.01 | S. cerevisiae deletion strains, locus YBR231C, strain swc5, active compounds read low 1.02 | S. cerevisiae deletion strains, locus YBR279W, strain paf1, active compounds read low 1.01 | S. cerevisiae deletion strains, locus YCL011C, strain gbp2, active compounds read low 0.998 | S. cerevisiae deletion strains, locus YCL016C, strain dcc1, active compounds read low 0.987 | S. cerevisiae deletion strains, locus YCL069W, strain vba3, active compounds read low 1 | S. cerevisiae deletion strains, locus YCR088W, strain abp1, active compounds read low 1.01 | S. cerevisiae deletion strains, locus YDL005C, strain med2, active compounds read low 1.02 | S. cerevisiae deletion strains, locus YDL040C, strain nat1, active compounds read low 1.01 | S. cerevisiae deletion strains, locus YDR001C, strain nth1, active compounds read low 1.01 | S. cerevisiae deletion strains, locus YDR069C, strain doa4, active compounds read low 1.03 | S. cerevisiae deletion strains, locus YDR137W, strain rgp1, active compounds read low 1.03 | S. cerevisiae deletion strains, locus YDR159W, strain sac3, active compounds read low 1.06 | S. cerevisiae deletion strains, locus YDR195W, strain ref2 0.997 | S. cerevisiae deletion strains, locus YDR297W, strain sur2, active compounds read low 1.01 | S. cerevisiae deletion strains, locus YDR334W, strain swr1, active compounds read low 1 | S. cerevisiae deletion strains, locus YDR335W, strain msn5, active compounds read low 1.01 | S. cerevisiae deletion strains, locus YDR392W, strain spt3, active compounds read low 0.995 | S. cerevisiae deletion strains, locus YEL003W, strain gim4, active compounds read low 1.01 | S. cerevisiae deletion strains, locus YEL037C, strain rad23, active compounds read low 1 | S. cerevisiae deletion strains, locus YEL061C, strain CIN8 (second series), active compounds read low 1.01 | S. cerevisiae deletion strains, locus YER015W, strain faa2, active compounds read low 1 | S. cerevisiae deletion strains, locus YER016W, strain bim1, active compounds read low 1.01 | S. cerevisiae deletion strains, locus YER111C, strain swi4, active compounds read low 1.01 | S. cerevisiae deletion strains, locus YER155C, strain BEM2 (second series), active compounds read low 0.998 | S. cerevisiae deletion strains, locus YFR010W, strain ubp6, active compounds read low 1.02 | S. cerevisiae deletion strains, locus YGL167C, strain pmr1, active compounds read low 1.01 | S. cerevisiae deletion strains, locus YGL173C, strain kem1, active compounds read low 1.02 | S. cerevisiae deletion strains, locus YGL227W, strain vid30, active compounds read low 0.999 | S. cerevisiae deletion strains, locus YGL240W, strain doc1, active compounds read low 1.02 | S. cerevisiae deletion strains, locus YGL253W, strain hxk2, active compounds read low 1.01 | S. cerevisiae deletion strains, locus YHR013C, strain ard1, active compounds read low 0.995 | S. cerevisiae deletion strains, locus YHR027C, strain rpn1, active compounds read low 1.01 | [1] 1 | S. cerevisiae deletion strains, locus YHR079C, strain IRE1, active compounds read low 1.01 | S. cerevisiae deletion strains, locus YHR142W, strain chs7, active compounds read low 0.986 | S. cerevisiae deletion strains, locus YJL092W, strain hpr5, active compounds read low 1.01 | S. cerevisiae deletion strains, locus YJL095W, strain BCK1 (second series), active compounds read low 1 | S. cerevisiae deletion strains, locus YJL095W, strain BCK1, active compounds read low 1.01 | S. cerevisiae deletion strains, locus YJL115W, strain asf1, active compounds read low 1.02 | S. cerevisiae deletion strains, locus YJL129C, strain trk1, active compounds read low 1.03 | S. cerevisiae deletion strains, locus YJL154C, strain vps35, active compounds read low 1.01 | S. cerevisiae deletion strains, locus YJL164C, strain tpk1, active compounds read low 1 | S. cerevisiae deletion strains, locus YJL166W, strain qcr8, active compounds read low 1.05 | S. cerevisiae deletion strains, locus YJR066W, strain TOR1, active compounds read low 0.911 | S. cerevisiae deletion strains, locus YKL160W, strain elf1, active compounds read low 0.988 | S. cerevisiae deletion strains, locus YKR026C, strain gcn3, active compounds read low 1 | S. cerevisiae deletion strains, locus YKR091W, strain srl3, active compounds read low 1 | S. cerevisiae deletion strains, locus YLL001W, strain dnm1, active compounds read low 1 | S. cerevisiae deletion strains, locus YLL026W, active compounds read low 1.03 | S. cerevisiae deletion strains, locus YLL041C, strain sdh2, active compounds read low 1.03 | S. cerevisiae deletion strains, locus YLR027C, strain aat2, active compounds read low 1.01 | S. cerevisiae deletion strains, locus YLR113W, strain HOG1, active compounds read low 1 | S. cerevisiae deletion strains, locus YLR221C, strain rsa3, active compounds read low 1.01 | S. cerevisiae deletion strains, locus YLR258W, strain gsy2, active compounds read low 0.987 | S. cerevisiae deletion strains, locus YLR262C, strain YPT6 (second series), active compounds read low 1.03 | S. cerevisiae deletion strains, locus YLR320W, strain mms22, active compounds read low 1.02 | S. cerevisiae deletion strains, locus YLR342W, strain FKS1, active compounds read low 1.01 | S. cerevisiae deletion strains, locus YLR357W, strain rsc2, active compounds read low 1.06 | S. cerevisiae deletion strains, locus YLR370C, strain arc18, active compounds read low 0.989 | S. cerevisiae deletion strains, locus YLR384C, strain iki3, active compounds read low 0.999 | S. cerevisiae deletion strains, locus YML120C, strain ndi1, active compounds read low 1 | S. cerevisiae deletion strains, locus YMR058W, strain fet3, active compounds read low 1.02 | S. cerevisiae deletion strains, locus YMR125W, strain sto1, active compounds read low 1.01 | S. cerevisiae deletion strains, locus YMR129W, active compounds read low 1.01 | S. cerevisiae deletion strains, locus YMR205C, strain PFK2, active compounds read low 1.02 | S. cerevisiae deletion strains, locus YMR231W, strain pep5, active compounds read low 1.01 | S. cerevisiae deletion strains, locus YNL071W, strain lat1, active compounds read low 1.01 | S. cerevisiae deletion strains, locus YNL183C, strain NPR1, active compounds read low 0.949 | S. cerevisiae deletion strains, locus YNL209W, strain ssb2, active compounds read low 1 | S. cerevisiae deletion strains, locus YNL248C, strain rpa49, active compounds read low 1.02 | S. cerevisiae deletion strains, locus YNL322C, strain KRE1 (second series), active compounds read low 1 | S. cerevisiae deletion strains, locus YNR049C, strain mso1, active compounds read low 1.01 | S. cerevisiae deletion strains, locus YOR001W, strain rrp6, active compounds read low 1.04 | S. cerevisiae deletion strains, locus YOR070C, strain gyp1, active compounds read low 1 | S. cerevisiae deletion strains, locus YOR080W, strain dia2, active compounds read low 1.01 | S. cerevisiae deletion strains, locus YOR083W, strain WHI5, active compounds read low 0.975 | S. cerevisiae deletion strains, locus YOR106W, strain vam3, active compounds read low 0.99 | S. cerevisiae deletion strains, locus YOR231W, strain MKK1, active compounds read low 0.999 | S. cerevisiae deletion strains, locus YOR265W, strain rbl2, active compounds read low 0.98 | S. cerevisiae deletion strains, locus YOR270C, strain vph1, active compounds read low 1.08 | S. cerevisiae deletion strains, locus YOR290C, strain snf2, active compounds read low 0.988 | S. cerevisiae deletion strains, locus YPL051W, strain arl3, active compounds read low 1.01 | S. cerevisiae deletion strains, locus YPL078C, strain atp4, active compounds read low 0.99 | S. cerevisiae deletion strains, locus YPL106C, strain sse1, active compounds read low 1.01 | S. cerevisiae deletion strains, locus YPL240C, strain hsp82, active compounds read low 1.01 | S. cerevisiae deletion strains, locus YPL256C, strain CLN2, active compounds read low 0.978
